Data published in PubChem BioAssay AID1159580 (chemical genetic matrix, 2015).
“And” between values parts separate entries of the source, which are not always exact repeats. Equal values may be shown once. Among all 5,500 compounds or so, about 2,000 (36%) were called active. About 18% were inconclusive and are not listed. Cut-off read from the data, not from the text of the source: active = normalized growth mostly below about 0.91 (no sharp cut-off); inconclusive = no clear call, values can overlap the other calls; inactive = mostly above about 0.92. The list shows a part of the results.

Test: chemical genetic growth profiling, strain panel (AID 1159580);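 note: tested at 20 µM; growth read once vehicle control cultures reached saturation at 30 °C; 1 = growth at the plate median or of vehicle wells; lower values mean less growth of the strain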
Details: S. cerevisiae deletion strains, growth OD

Measured: normalized growth

CO[C@H]1C[C@H](O[C@H]2[C@H](C)[C@@H](OC3O[C@H](C)C[C@H](N(C)C)[C@H]3OC(C)=O)[C@@H](C)C[C@]3(CO3)C(=O)[C@H](C)[C@@H](OC(C)=O)[C@@H](C)[C@@H](C)OC(=O)[C@@H]2C)O[C@@H](C)[C@@H]1OC(C)=O (some centres undefined)
inactive: locus YAL021C, strain ccr4, active compounds read low 0.998 | locus YAL026C, strain drs2, active compounds read low 1.01 | locus YAL030W, strain snc1, active compounds read low 0.989 | locus YBL061C, strain skt5, active compounds read low 1 | locus YBR009C, strain hhf1, active compounds read low 0.997 | locus YBR021W, strain FUR4, active compounds read low 0.996 | locus YBR023C, strain chs3, active compounds read low 0.996 | locus YBR171W, strain sec66, active compounds read low 1.01 | locus YBR229C, strain ROT2, active compounds read low 1.01 | locus YBR231C, strain swc5, active compounds read low 0.996 | locus YBR279W, strain paf1, active compounds read low 1 | locus YCL011C, strain gbp2, active compounds read low 1.01 | locus YCL016C, strain dcc1, active compounds read low 1 | locus YCL029C, strain bik1, active compounds read low 0.997 | locus YCL061C, strain MRC1, active compounds read low 0.992 | locus YCL069W, strain vba3, active compounds read low 0.994 | locus YCR088W, strain abp1, active compounds read low 0.994 | locus YDL005C, strain med2, active compounds read low 0.985 | locus YDL035C, strain GPR1, active compounds read low 1.01 | locus YDL040C, strain nat1, active compounds read low 0.998 | locus YDL074C, strain BRE1, active compounds read low 1 | locus YDL101C, strain DUN1, active compounds read low 1.01 | locus YDL134C, strain PPH21, active compounds read low 1 | locus YDL185W, strain tfp1, active compounds read low 0.981 | locus YDL192W, strain arf1, active compounds read low 0.989 | locus YDR001C, strain nth1, active compounds read low 0.992 | locus YDR069C, strain doa4, active compounds read low 0.998 | locus YDR101C, strain arx1, active compounds read low 1.01 | locus YDR137W, strain rgp1, active compounds read low 1 | locus YDR159W, strain sac3, active compounds read low 0.997 | locus YDR162C, strain NBP2, active compounds read low 1 | locus YDR195W, strain ref2 1 | locus YDR297W, strain sur2, active compounds read low 0.991 | locus YDR318W, strain mcm21, active compounds read low 0.993 | locus YDR334W, strain swr1, active compounds read low 1 | locus YDR335W, strain msn5, active compounds read low 0.998 | locus YDR388W, active compounds read low 0.979 | locus YDR392W, strain spt3, active compounds read low 0.996 | locus YDR502C, strain sam2, active compounds read low 0.977 | locus YEL003W, strain gim4, active compounds read low 1 | locus YEL037C, strain rad23, active compounds read low 0.998 | locus YEL061C, strain CIN8 (second series), active compounds read low 1 | locus YEL061C, strain CIN8, active compounds read low 1.01 | locus YER015W, strain faa2, active compounds read low 0.998 | locus YER016W, strain bim1, active compounds read low 0.997 | locus YER110C, active compounds read low 0.988 | locus YER111C, strain swi4, active compounds read low 1.01 | locus YER155C, strain BEM2 (second series), active compounds read low 0.994 | locus YER155C, strain BEM2, active compounds read low 1.01 | locus YER167W, strain BCK2, active compounds read low 1 | locus YFR010W, strain ubp6, active compounds read low 1.01 | locus YGL078C, strain dbp3, active compounds read low 0.984 | locus YGL086W, strain mad1, active compounds read low 1 | locus YGL167C, strain pmr1, active compounds read low 0.996 | locus YGL173C, strain kem1, active compounds read low 1.01 | locus YGL227W, strain vid30, active compounds read low 1.02 | locus YGL240W, strain doc1, active compounds read low 1.01 | locus YGL248W, strain PDE1, active compounds read low 1.01 | locus YGL253W, strain hxk2, active compounds read low 0.991 | locus YGR078C, strain PAC10, active compounds read low 1.01 | locus YGR135W, strain pre9, active compounds read low 0.986 | locus YGR252W, strain gcn5, active compounds read low 0.933 | locus YHR013C, strain ard1, active compounds read low 0.986 | locus YHR027C, strain rpn1, active compounds read low 0.995 | locus YHR030C, strain SLT2, active compounds read low 1.01 and 0.973 | locus YHR079C, strain IRE1 (second series), active compounds read low 0.992 | locus YHR079C, strain IRE1, active compounds read low 0.987 | locus YHR094C, strain hxt1, active compounds read low 0.988 | locus YHR129C, strain ARP1, active compounds read low 1.01 | locus YHR142W, strain chs7, active compounds read low 1.01 | locus YHR200W, strain rpn10, active compounds read low 0.992 | locus YIL066C, strain RNR3, active compounds read low 1.01 | locus YIL073C, strain SPO22, active compounds read low 1 | locus YIL125W, strain kgd1, active compounds read low 0.988 | locus YIR030C, strain dcg1, active compounds read low 1 | locus YJL092W, strain hpr5, active compounds read low 1 | locus YJL095W, strain BCK1 (second series), active compounds read low 0.99 | locus YJL095W, strain BCK1, active compounds read low 1.01 and 0.973 | locus YJL115W, strain asf1, active compounds read low 1.02 | locus YJL129C, strain trk1, active compounds read low 0.979 | locus YJL134W, strain LCB3, active compounds read low 1 | locus YJL154C, strain vps35, active compounds read low 0.987 | locus YJL164C, strain tpk1, active compounds read low 1 | locus YJL166W, strain qcr8, active compounds read low 1 | locus YJL168C, strain set2, active compounds read low 0.994 | locus YJL187C, strain SWE1 (second series), active compounds read low 1.01 | locus YJL187C, strain SWE1, active compounds read low 1 | locus YJR043C, strain POL32, active compounds read low 0.986 | locus YJR066W, strain TOR1, active compounds read low 0.955
